# “And” between values parts separate entries of the source, which are not always exact repeats. Equal entries are not always repeated. Structures can show the parent of a compound that is named as a salt. Among all 5,800 compounds or so, about 620 (11%) showed activity. The sample holds actives, similar compounds and a random draw of the others, so the mix is not that of the screen. A number with no mark means an inactive call.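 Rule for the calls: active = score above a cut-off or among the top three wells of a plate; in these data no inactive exceeds 0.85.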
# Tested on: primary human hepatic stellate cells (donor 1)
# Experiment: scaled lipid accumulation score (0 = DMSO-like, 1 = nortriptyline-like); higher = stronger HSC inactivation (lipid re-accumulation), active = hit call of the paper
# Conditions: 48 h
# [1] = library stock concentration: 10 mM
# [2] = library stock concentration: 3.33 mM
# [3] = library stock concentration: 1 mM
compound,measurement,setting,value
CN1CCN(CCCN2c3ccccc3Sc3ccc(C(F)(F)F)cc32)CC1 [Trifluoperazine hydrochloride],scaled lipid accumulation score,[1],0.396
CN1CCN(CCCN2c3ccccc3Sc3ccc(C(F)(F)F)cc32)CC1 [Trifluoperazine 2HCl],scaled lipid accumulation score,[2],≤ 0
same,scaled lipid accumulation score,[1],0.815
CN1CCN(CCCN2c3ccccc3Sc3ccc(C(F)(F)F)cc32)CC1.Cl.Cl [Trifluoperazine dihydrochloride],scaled lipid accumulation score,[1],0.914 (active)
CN1CCN(CCCN2c3ccccc3Sc3ccc(C(F)(F)F)cc32)CC1 [Trifluoperazine dihydrochloride],scaled lipid accumulation score,,0.393
CN1CCN(CCCN2c3ccccc3Sc3ccc(C(F)(F)F)cc32)CC1,scaled lipid accumulation score,[1],0.99 (active)
O=C(O)CCC/C=C\C[C@@H]1[C@@H](/C=C/[C@@H](O)COc2cccc(C(F)(F)F)c2)[C@H](O)C[C@@H]1O [Fluprostenol],scaled lipid accumulation score,[3],0.005 and ≤ -0.021
Cn1c(=O)cc(N2CCC[C@@H](N)C2)n(Cc2cc(F)ccc2C#N)c1=O [Trelagliptin],scaled lipid accumulation score,[2],≤ -0.009
same,scaled lipid accumulation score,[1],≤ 0
O=C(O)CCC/C=C\C[C@H]1C(=O)C=C[C@@H]1/C=C/[C@@H](O)CCc1ccccc1 [17-phenyl trinor Prostaglandin A2],scaled lipid accumulation score,[3],≤ 0
Cc1cc([N+](=O)[O-])ccc1NS(=O)(=O)c1cc(Cl)ccc1Cl,scaled lipid accumulation score,[2],≤ -0.009
same,scaled lipid accumulation score,[1],0.147
Nc1nc2c(cnn2CCc2ccccc2)c2nc(-c3ccco3)nn12,scaled lipid accumulation score,[1],0.583
CCCCC[C@@](C)(O)/C=C/[C@H]1[C@H](O)CC(=O)[C@@H]1C/C=C\CCCC(=O)O [15(R)-15-methyl Prostaglandin E2],scaled lipid accumulation score,[3],≤ 0
CCCCC/C=C\C/C=C\C/C=C\C/C=C\CCCC(=O)O[C@@H](CO)COCCCCCCCCCCCCCCCC [1-Hexadecyl-2-arachidonoyl-glycerol],scaled lipid accumulation score,[3],0.044
CC(C)Oc1ccc(C(=O)N[C@H](CNC(=O)CN(C)C)Cc2ccc(-c3cn4cccc([C@H](C)O)c4n3)cc2)cc1Cl [listing 1 of 2 here],scaled lipid accumulation score,[1],0.882 (active)
CC(C)Oc1ccc(C(=O)N[C@H](CNC(=O)CN(C)C)Cc2ccc(-c3cn4cccc([C@H](C)O)c4n3)cc2)cc1Cl [listing 2 of 2 here],scaled lipid accumulation score,[2],0.464
CCCCCCCC/C=C\CCCCCCCC(=O)N[C@H](CO)Cc1ccc(O)cc1,scaled lipid accumulation score,[3],≤ 0
COCCOc1cc2ncnc(Cl)c2cc1OCCOC,scaled lipid accumulation score,[1],≤ 0
CSc1ccc2c(c1)N(CCC1CCCCN1C)c1ccccc1S2 (stereo unspecified) [Thioridazine hydrochloride],scaled lipid accumulation score,,0.711
same,scaled lipid accumulation score,library stock concentration: 4.9 mM,0.586
same,scaled lipid accumulation score,[1],0.072 and 0.283
O=C(O)COCCN1CCN([C@H](c2ccccc2)c2ccc(Cl)cc2)CC1,scaled lipid accumulation score,[1],≤ 0
CN1[C@@H](CC(=O)c2ccccc2)CCC[C@H]1C[C@H](O)c1ccccc1 [Lobeline hydrochloride],scaled lipid accumulation score,[1],≤ 0 and 0.256
CN1[C@@H](CC(=O)c2ccccc2)CCC[C@H]1C[C@H](O)c1ccccc1 [Lobeline alpha (-) hydrochoride],scaled lipid accumulation score,,0.216
O=C(O)COCCN1CCN(C(c2ccccc2)c2ccc(Cl)cc2)CC1 (stereo unspecified) [Cetirizine],scaled lipid accumulation score,[1],≤ 0
CN1[C@@H](CC(=O)c2ccccc2)CCC[C@H]1C[C@H](O)c1ccccc1 [Lobeline],scaled lipid accumulation score,library stock concentration: 5.9 mM,≤ -0.006
CN1CCC[C@@H]1CCO[C@](C)(c1ccccc1)c1ccc(Cl)cc1 [Clemastine fumarate] [listing 1 of 2 here],scaled lipid accumulation score,,0.619
CN(C)C(=O)C(CCN1CCC(O)(c2ccc(Cl)cc2)CC1)(c1ccccc1)c1ccccc1 [Loperamide hydrochloride],scaled lipid accumulation score,,0.682
same,scaled lipid accumulation score,[1],0.699 and 0.787
CN1CCC[C@@H]1CCO[C@](C)(c1ccccc1)c1ccc(Cl)cc1 [Clemastine Fumarate],scaled lipid accumulation score,[2],0.249
same,scaled lipid accumulation score,[1],0.819
CN1CCC[C@@H]1CCO[C@](C)(c1ccccc1)c1ccc(Cl)cc1 [Clemastine fumarate] [listing 2 of 2 here],scaled lipid accumulation score,library stock concentration: 5.8 mM,0.885 (active)
CN1CCC[C@@H]1CCO[C@](C)(c1ccccc1)c1ccc(Cl)cc1 [Clemastine],scaled lipid accumulation score,[1],0.362
CN1[C@@H](CC(=O)c2ccccc2)CCC[C@H]1C[C@H](O)c1ccccc1 [alpha-Lobeline hydrochloride],scaled lipid accumulation score,[1],0.493
CN(C)C(=O)C(CCN1CCC(O)(c2ccc(Cl)cc2)CC1)(c1ccccc1)c1ccccc1 [Loperamide HCl],scaled lipid accumulation score,[2],0.485
same,scaled lipid accumulation score,[1],0.611
CSc1ccc2c(c1)N(CCC1CCCCN1C)c1ccccc1S2 (stereo unspecified) [Thioridazine HCl],scaled lipid accumulation score,library stock concentration: 5.4 mM,0.47
O=C(O)COCCN1CCN(C(c2ccccc2)c2ccc(Cl)cc2)CC1 (stereo unspecified) [Cetirizine hydrochloride],scaled lipid accumulation score,[1],≤ -0.027
CN1CCCC1CCOC(C)(c1ccccc1)c1ccc(Cl)cc1.O=C(O)/C=C/C(=O)O (stereo unspecified) [Clemastine fumarate],scaled lipid accumulation score,[1],0.942 (active)
CN1[C@@H](CC(=O)c2ccccc2)CCC[C@H]1C[C@H](O)c1ccccc1,scaled lipid accumulation score,[1],≤ 0
CN1CCC[C@@H]1CCO[C@](C)(c1ccccc1)c1ccc(Cl)cc1.O=C(O)/C=C/C(=O)O [Clemastine fumarate],scaled lipid accumulation score,[1],0.861 (active)
O=C(O)COCCN1CCN(C(c2ccccc2)c2ccc(Cl)cc2)CC1 (stereo unspecified) [Cetirizine DiHCl],scaled lipid accumulation score,[2],≤ 0
same,scaled lipid accumulation score,[1],≤ 0
O=C(O)COCCN1CCN(C(c2ccccc2)c2ccc(Cl)cc2)CC1 (stereo unspecified) [Cetirizine dihydrochloride],scaled lipid accumulation score,,0.024
same,scaled lipid accumulation score,[1],0.244 and ≤ -0.001

# — the supplement of paper PMC9135407
